# Measurements published in the supplement of paper PMC10646978.
# ± gives the standard deviation.
# Assays:
# Settings in all cases: modulator concentration 10 µM
# [1] = system: RAW-Dual (murine macrophage reporter line); assay: NF-kB reporter (SEAP) activity fold change vs agonist alone; higher = enhanced NF-kB activity
# Outline: (§1)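 In 384-well plates holding 50 000 RAW-Dual murine macrophage reporter cells per well, compound at 10 μM final was pre-incubated for 1 hour at 37 °C, after which a PRR agonist was added overnight. Supernatant SEAP read with QUANTI-Blue at 620 nm absorbance reported NF-κB, and Lucia luciferase read with QUANTI-Luc luminescence reported IRF. Fold change values come from dividing each reporter signal by the mean of agonist-only control wells on the same plate, averaged over replicate plates with propagated errors.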
# [2] = system: RAW-Dual (murine macrophage reporter line); assay: IRF reporter (Lucia luciferase) activity fold change vs agonist alone; higher = enhanced IRF activity
# Outline: as §1
# [3] = system: RAW-Dual (murine macrophage reporter line); assay: viability score (confluency relative to resting cells, overnight) (fraction); higher = more viable, active = viable (0.7 or more)
# Outline: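 Confluency was the readout: RAW-Dual macrophages were imaged with IncuCyte after an overnight exposure to compound at 10 μM final. IncuCyte software produced two masks over all imaged wells. The viability score expresses confluency against resting cells, and both masks had to exceed 70% of resting cells for a compound to meet the cutoff.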
# [4] = agonist: CpG ODN 1826 0.5 ug/mL
Compound,"NF-kB reporter [1, 4]",NF-kB reporter ([1]; agonist: LPS 0.1 ug/mL),NF-kB reporter ([1]; agonist: MPLA […]),IRF reporter ([2]; agonist: 3'3'-cGAMP 10 ug/mL),IRF reporter ([2]; agonist: LPS 0.1 ug/mL),IRF reporter ([2]; agonist: MPLA […]),viability score [3]
Cc1c(C(=O)NN)sc(-c2ccccc2)c1C#N,0.868 ± 0.071,1.13 ± 0.074,0.987 ± 0.034,0.562 ± 0.071,1.08 ± 0.12,1.43 ± 0.29,0.998 (active)
COC(=O)COc1ccc2oc(=O)cc(-c3cc4cccc(OC)c4o3)c2c1,0.858 ± 0.065,1.06 ± 0.12,1.05 ± 0.025,0.928 ± 0.052,0.872 ± 0.084,1.04 ± 0.086,0.992 (active)
CC(C)(C)CC(=O)Nc1nc2ccc(S(C)(=O)=O)cc2s1,0.987 ± 0.12,1.19 ± 0.068,1.25 ± 0.12,0.787 ± 0.033,0.831 ± 0.11,0.779 ± 0.23,0.948 (active)
COC(CNC(=O)COc1cccc2c1OC(C)(C)C2)c1ccc(Cl)s1 (centres undefined),0.539 ± 0.028,1.19 ± 0.1,0.998 ± 0.043,0.873 ± 0.046,0.883 ± 0.06,1.14 ± 0.34,0.939 (active)
Cl.N=C(N)NCCC[C@H](N)C(=O)O,1.12 ± 0.27,0.995 ± 0.08,1.03 ± 0.081,0.896 ± 0.036,1.38 ± 0.15,1.2 ± 0.23,1.01 (active)
O=C(Nc1cc(N2CCN(Cc3ccccc3)CC2)ncn1)c1ccc2ccccc2n1,0.528 ± 0.04,0.984 ± 0.077,0.846 ± 0.036,0.94 ± 0.049,1.07 ± 0.067,1.24 ± 0.23,1.01 (active)
COC(=O)c1ccc(CN2CCc3ccccc3C2)cc1,0.82 ± 0.089,1.17 ± 0.08,1.3 ± 0.059,0.832 ± 0.052,0.974 ± 0.1,1.5 ± 0.36,0.938 (active)
